The experiment deals with T1, POU2 (OCT2 POU domain);BOB1 (OBF1, OCA-B) (human;human, UniProt P09086;Q16633 175-386;1-256, |).
T1 sequence 1: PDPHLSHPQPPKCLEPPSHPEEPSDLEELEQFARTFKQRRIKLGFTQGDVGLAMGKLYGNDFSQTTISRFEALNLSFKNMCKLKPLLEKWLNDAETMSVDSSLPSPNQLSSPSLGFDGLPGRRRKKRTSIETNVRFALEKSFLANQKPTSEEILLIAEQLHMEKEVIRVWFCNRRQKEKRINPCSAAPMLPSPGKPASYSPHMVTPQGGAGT
T1 sequence 2: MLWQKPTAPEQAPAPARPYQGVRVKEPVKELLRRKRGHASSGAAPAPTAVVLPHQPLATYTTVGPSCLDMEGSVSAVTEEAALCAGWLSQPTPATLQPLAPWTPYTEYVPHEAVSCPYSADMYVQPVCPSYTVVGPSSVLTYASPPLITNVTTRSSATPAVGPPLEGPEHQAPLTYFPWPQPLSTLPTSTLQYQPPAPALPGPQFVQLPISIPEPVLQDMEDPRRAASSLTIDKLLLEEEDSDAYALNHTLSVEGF
Description: EMSA-SELEX-seq; with BOB1 (ternary complex band); 20 mM Tris-HCl pH 7.6, 140 mM NaCl, 10% glycerol, 0.5 mM EDTA, 0.05% Triton X-100, 0.1 mg/mL BSA, 0.1 mg/mL poly(dI-dC), 5 mM DTT, room temperature, 20 min; high values mean tight binding. The settings on record: protein: recombinant;recombinant; copies: 1;1; dsDNA, one strand shown. A digest of the protocol:
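Binding preference means the percentage of sequenced 8-mers matching a motif pattern. Tagged POU-domain proteins (30 ng), expressed in E. coli BL21, purified under denaturing conditions and renatured, were mixed with 300 ng of a PCR-amplified double-stranded random 35-nt library, with or without 28 ng coactivator protein, for 20 min at RT in 20 μL Tris–HCl pH 7.6 binding buffer. Selection was repeated over four rounds of excising complex bands from native 6% PAGE, eluting and PCR amplification, followed by Illumina sequencing.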
On the technique in general: A gel shift assay detects complexes by their altered migration in electrophoresis.
In the case of ATGAAAAT, the binding signal was 0.518 % of ANNNNAAN 8-mers.

For AGACAAAG, the binding signal is 0.0248 % of ANNNNAAN 8-mers.

As for ATCATAAA, the binding signal was 0.0586 % of ANNNNAAN 8-mers.

For the sequence AAAGTAAC, the binding signal is 0.0537 % of ANNNNAAN 8-mers.

On to AGAAAAAC, for which the binding signal is 0.0396 % of ANNNNAAN 8-mers.

On to AGTATAAA, for which the binding signal is 0.0479 % of ANNNNAAN 8-mers.

Turning to AGGATAAT, the binding signal was 0.106 % of ANNNNAAN 8-mers.

In the case of ATTCTAAT, the binding signal is 0.152 % of ANNNNAAN 8-mers.

With AAAAGAAA, the binding signal was 0.0702 % of ANNNNAAN 8-mers.

Take AATGGAAC: the binding signal is 0.0528 % of ANNNNAAN 8-mers.

Regarding AACTGAAT, the binding signal is 0.0735 % of ANNNNAAN 8-mers.

For AACGCAAG, the binding signal was 0.0281 % of ANNNNAAN 8-mers.

With ACCCTAAT, the binding signal was 0.0223 % of ANNNNAAN 8-mers.

With ACTCGAAT, the binding signal was 0.0504 % of ANNNNAAN 8-mers.

With ATGGTAAA, the binding signal was 0.106 % of ANNNNAAN 8-mers.

In the case of ATGATAAA, the binding signal is 0.0619 % of ANNNNAAN 8-mers.

Consider ACCTAAAC, for which the binding signal is 0.0223 % of ANNNNAAN 8-mers.

For AATCGAAG, the binding signal is 0.0495 % of ANNNNAAN 8-mers.

AAAAAAAA: the binding signal was 0.13 % of ANNNNAAN 8-mers.

For ATCATAAT, the binding signal was 0.0636 % of ANNNNAAN 8-mers.

In the case of AGTGAAAC, the binding signal was 0.0206 % of ANNNNAAN 8-mers.

AGGTTAAA: the binding signal was 0.052 % of ANNNNAAN 8-mers.

Take AAACCAAT: the binding signal is 0.0347 % of ANNNNAAN 8-mers.

In the case of AACGTAAG, the binding signal is 0.0305 % of ANNNNAAN 8-mers.

In the case of ACTACAAG, the binding signal is 0.0231 % of ANNNNAAN 8-mers.

With AGAGGAAA, the binding signal was 0.0619 % of ANNNNAAN 8-mers.

Turning to ATTACAAC, the binding signal is 0.0223 % of ANNNNAAN 8-mers.

AAGTGAAC: the binding signal was 0.0388 % of ANNNNAAN 8-mers.

On to AAGGAAAT, for which the binding signal is 0.171 % of ANNNNAAN 8-mers.

As to ACCGCAAT, the binding signal is 0.0264 % of ANNNNAAN 8-mers.

For ATCGCAAA, the binding signal is 0.0413 % of ANNNNAAN 8-mers.

Turning to AGGTGAAC, the binding signal is 0.0264 % of ANNNNAAN 8-mers.

Regarding AATACAAG, the binding signal was 0.0479 % of ANNNNAAN 8-mers.

With AGACCAAA, the binding signal was 0.0239 % of ANNNNAAN 8-mers.

On to AAACAAAG, for which the binding signal was 0.0892 % of ANNNNAAN 8-mers.

In the case of AACTCAAT, the binding signal is 0.0314 % of ANNNNAAN 8-mers.

Turning to ATTATAAT, the binding signal was 0.207 % of ANNNNAAN 8-mers.

As for ACGCAAAT, the binding signal was 1.38 % of ANNNNAAN 8-mers.

With ACACAAAA, the binding signal is 0.0363 % of ANNNNAAN 8-mers.

For the origin of these results see publication PMC10812921, “Transcriptional Coactivator BOB1 (OBF1, OCA-B) Modulates the Specificity of DNA Recognition by the POU-Domain Factors OCT1 and OCT2 in a Monomeric Configuration”.
